# Reference: PubChem BioAssay AID1030 (National Center for Advancing Translational Sciences (NCATS), 2008)
# In all, about 220,000 compounds went through this assay and about 16,000 (7.3%) were called active. Roughly 25% stayed inconclusive and do not appear here. Shown is part of a subset that was picked to be rich in actives. Unmarked numbers belong to inactive results. Calls come from the whole dose curve; as a rule, active = well fitted inhibition curve with a large enough effect (not every such curve was filed as active); inconclusive = small, poorly fitted or top-dose-only effect, or another doubt; inactive = no such curve, though single readings can be large or run the other way.
# Molecular target: Aldehyde dehydrogenase 1A1 (Homo sapiens) (UniProt P00352)
# Sequence (P00352 whole entry, looked up): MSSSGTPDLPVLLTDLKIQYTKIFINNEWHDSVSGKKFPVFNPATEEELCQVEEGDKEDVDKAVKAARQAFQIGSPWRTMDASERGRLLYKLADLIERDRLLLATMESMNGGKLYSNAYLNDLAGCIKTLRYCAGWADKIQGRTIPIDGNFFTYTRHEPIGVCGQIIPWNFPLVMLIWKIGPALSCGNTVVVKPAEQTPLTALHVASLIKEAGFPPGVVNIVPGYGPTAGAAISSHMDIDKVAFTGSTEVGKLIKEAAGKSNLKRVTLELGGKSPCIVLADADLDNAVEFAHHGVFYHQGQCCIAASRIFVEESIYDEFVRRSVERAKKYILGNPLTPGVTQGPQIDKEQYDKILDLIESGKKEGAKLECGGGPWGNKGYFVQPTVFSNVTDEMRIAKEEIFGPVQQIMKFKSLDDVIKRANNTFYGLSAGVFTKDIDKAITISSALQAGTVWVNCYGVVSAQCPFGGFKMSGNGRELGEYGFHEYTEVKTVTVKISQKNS
# Test: qHTS Assay for Inhibitors of Aldehyde Dehydrogenase 1 (ALDH1A1);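 for activity, negative = inhibition: plate controls were no enzyme wells and a reference inhibitor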
# Conditions: Purified ALDH1A1, NADH fluorescence, propionaldehyde substrate; series mostly up to 75.3 µM; activity, negative = inhibition: at the top concentration
# Potency is the fitted concentration of half-maximal effect.
SMILES,"activity, negative = inhibition",Potency
CC(Sc1nnc2c(n1)C1CCC2(C)C1(C)C)C(=O)Nc1ccccc1 (stereo not drawn),-8.04%,
CS(=O)(=O)N1CCN(C(=O)Cc2ccccc2)CC1,,8.91 µM (active)
Cc1c(O)c(Br)c(C)c(O)c1Br (tested in a mixture with another compound),,1.12 µM (active)
CCOC(=O)c1ccc(NC2Nc3cc(C)nn3S2)cc1 (stereo not drawn),,12.6 µM (active)
O=C(NC1CCCC1)C(c1ccc(N2CCOCC2)cc1)N(C(=O)c1ccco1)c1ccccc1F (stereo not drawn),-3.51%,
CCC(CC)C(=O)Nc1ccc(S(=O)(=O)Nc2nccs2)cc1,-0.847%,
O=C(CSc1nnc(-c2ccncc2)n1-c1ccc(Cl)cc1)Nc1ccc(C(=O)O)cc1,6.45%,
COc1ccc(CC(NC(C)=O)C(=O)NC2CCN(C(=O)c3ccc(OC)c(OC)c3)CC2)cc1OC (stereo not drawn),4.43%,
O=C(c1cc(=O)c2ccccc2o1)N1CCN(c2ccccc2)CC1,-7.27%,
COc1cc(NC(=O)COC(=O)c2cnc(C)cn2)c(C)cc1[N+](=O)[O-],-4.73%,
O=C(c1cccc(C(=O)N2CCN(c3ccc(F)cc3)CC2)c1)N1CCN(c2ccc(F)cc2)CC1,2.51%,
O=C(Cc1ccc(F)cc1)N/N=C/c1ccc2c(c1)OCO2,-2.31%,
COc1cccc(C(=O)Nc2nc3ccc(S(C)(=O)=O)cc3s2)c1,-1.22%,
COc1ccc(N2C(=O)CC(N3CCC(C(N)=O)CC3)C2=O)cc1 (stereo not drawn),,7.94 µM (active)
CCOc1ccc(-n2c(N)c(C(=O)NCC3CCCO3)sc2=S)cc1 (stereo not drawn),,15.8 µM (active)
CCOC(=O)C1=C(CC)OC(N)=C(C#N)C1c1ccc(F)cc1F (stereo not drawn),10.9%,
Cc1cc(C(=O)OCC(=O)c2c(N)n(C)c(=O)n(C)c2=O)c(C)o1,-5.4%,
O=C(CN(Cc1ccccc1)C(=O)c1ccc2c(c1)OCCO2)NCc1ccc2c(c1)OCO2,,0.631 µM (active)
O=C(CCc1n[nH]c(=O)[nH]c1=O)N/N=C/c1ccc(Br)o1,-3.34%,
O=C(CC(NS(=O)(=O)c1ccc(Cl)cc1)c1ccco1)NC1CCCC1 (stereo not drawn),6.1%,
COC(=O)[C@@H]1CC[C@H](C)[C@@H](c2ccc(C)cc2)N1C(=O)c1ccc(/C=N/O[C@H](C)c2cn([C@@H]3COC[C@H]3O)nn2)cc1,-3.19%,
COCCNC(=S)Nc1cc(S(=O)(=O)N2CCOCC2)ccc1N1CCCCC1,,5.01 µM (active)
CCc1ccc(CN(C)Cc2nc(Cc3ccccc3)no2)nc1,-4.1%,
CC(C)OC(=O)Cn1nc(C(F)(F)F)c2c1CCCC2,-4.53%,
CC(C)=CCC[C@]1(C)[C@@H](CC=C(C)C)C[C@@]2(CC=C(C)C)C(=O)[C@]1(C(=O)C(C)C)C(=O)C(CC=C(C)C)=C2O,-11.6%,
CCc1ccc2ncc(C(=O)c3ccccc3)c(N3CCOCC3)c2c1,,4.47 µM (active)

SMILES,"activity, negative = inhibition",Potency
COc1ccc(NC(=O)c2ccccc2[N+](=O)[O-])cc1OC,9.06%,
O=C(O)c1cccc(S(=O)(=O)NCCO)c1,-6.88% [at 13.5 µM],
NS(=O)(=O)c1ccc(NC(=O)COC(=O)c2ccc(Cl)nc2)cc1,13.1%,
Cc1ccsc1/C=N/n1c(=S)[nH]nc(C)c1=O,-0.343%,
CC(=O)c1ccc(NC(=S)N(Cc2ccccc2)C(C)C2CC2)cc1 (stereo not drawn),-15.7%,
O=[N+]([O-])c1ccccc1Nc1ccc(O)cc1,-3.44%,
O=C(NCc1ccco1)c1ccc(NS(=O)(=O)c2cccc([N+](=O)[O-])c2)cc1,6.56%,
CCOC(=O)CNC(=O)CSc1nnnn1-c1cc(C)ccc1C,,7.08 µM (active)
COc1ccc(OCCCC(=O)NCCc2ccccc2)cc1,6.31%,
Nc1nc(SCc2ccccc2Cl)n[nH]1,,inactive
CCOC(=O)COc1ccc([N+](=O)[O-])cc1,-7.41%,
CC(=O)NC(Cc1c[nH]c2ccccc12)C(=O)O (stereo not drawn),9.05%,
NS(=O)(=O)c1ccc(CCNC(=O)c2ccc([N+](=O)[O-])cc2[N+](=O)[O-])cc1,8.99%,
COCCn1nnnc1C(c1ccccc1Cl)N1CCN(c2ccccc2OC)CC1 (stereo not drawn),4.17%,
c1cncc(-c2nc(N3CCNCC3)c3ccccc3n2)c1,-3.04%,
CCn1c(-c2cc(OC)ccc2OC)csc1=Nc1c(C)n(C)n(-c2ccccc2)c1=O,,22.4 µM (active)
COc1cccc(NC(=O)CN(C)CC(=O)Nc2ccc3c(c2)CCC3)c1,-7.54%,
CC1CCC(C(C)C)C(=O)/C1=C\c1ccc(NC(=O)CCC(=O)O)cc1 (stereo not drawn),0.0468%,
CC1CCCCC1NC(=O)C1CCCN1S(=O)(=O)c1cccc2nsnc12 (stereo not drawn),0.711%,
Cc1cc(=O)oc(C)c1C(=O)NCCN(C)Cc1ccccc1,-12%,
CCOC(=O)CNC(=O)CSc1nnc(-c2cccc(OC)c2)n1CC,-1.64%,
COc1cc(SC)ccc1C(=O)Nc1cc(C)ccn1,,22.4 µM (active)
OC1CSc2nc3ccccc3n2C1 (stereo not drawn),16.1%,
CCOC(=O)C1(Cc2ccc(Cl)cc2)CCN(C(=O)C2=NNC(=O)CC2)CC1,12.8%,
CN1CCNC(=O)C1CC(=O)N1CC=C(c2ccc(F)cc2)CC1 (stereo not drawn),1.45%,
COc1ccc(C(=O)Nc2ccc(N3CCC(C)CC3)cc2)cc1Br,10.6%,

SMILES,"activity, negative = inhibition",Potency
Cc1cc(C)c(C(N)=O)c(Cl)n1,3.59%,
COc1ccc(NC(=O)c2cccc(NC(=O)c3ccco3)c2)c(OC)c1,8.92%,
Cc1cccc(N2CC(C)Cn3c2nc2c3c(=O)n(CC(=O)OCc3ccccc3)c(=O)n2C)c1 (stereo not drawn),-4.85%,
CN1CCN(c2nc(Nc3ccc(O)cc3)nc3ccccc23)CC1,3.31%,
Cc1ccc(C(=O)CNc2ccc(F)cc2)cc1,,11.2 µM (active)
CCOC(=O)CCCNC(=O)COC(=O)c1cc(Br)c(Br)s1,9.37%,
c1ccc(C(c2ccccc2)N2CCN(Cc3nnnn3C3CCCCC3)CC2)cc1,,7.94 µM (active)
O=C(CSc1nc(-c2ccco2)cc(C(F)(F)F)n1)NCc1cccs1,-0.0855%,
CC(C)c1nc(CNC(=O)CC2C(=O)NCCN2Cc2ccoc2)cs1 (stereo not drawn),-6.59%,
Cc1ccc(S(=O)(=O)N(C)CC(=O)NC2CCCC2)cc1,-2.42%,
Cc1ccc(NC(=O)Nc2cccc(C(F)(F)F)c2)nc1,-7.02%,
CCc1cc2c(=O)c(-c3nc4ccccc4n3C)c(CCCC(=O)O)oc2cc1OC(=O)C(C)(C)C,-5.27%,
C=CCSC1=C(C#N)C(c2cc(Br)c(O)c(OC)c2)CC(=O)N1 (stereo not drawn),,25.1 µM (active)
COc1ccc(OC)c(C(=O)c2coc3ccc(OC)cc23)c1,,14.1 µM (active)
COc1cccc(NC(=O)CN(C)S(=O)(=O)c2ccc(C)cc2)c1,-2.08%,
CC(=O)NC1C(Oc2ccc(C=O)cc2)OC(COC(C)=O)C(OC(C)=O)C1OC(C)=O (stereo not drawn),,3.55 µM (active)
CCOc1cc(CNn2c(C)nnc2SCC(=O)NC(C)(C)C)ccc1OCC(=O)NC(C)(C)C,8.98%,
COc1ccc(CCNC(=O)C(Sc2ccccn2)c2ccccc2)cc1OC (stereo not drawn),,inactive
Cc1ccc(CCNC(=O)C2CCN(S(=O)(=O)N3CCCC3)CC2)cc1,,12.6 µM (active)
Cc1c(C(=O)N/N=C/c2ccccc2)[nH]c2c([N+](=O)[O-])cccc12,8.46%,
Cc1cc(C)n(-c2ccc(C(=O)O)cc2[N+](=O)[O-])n1,-4.66%,
CC(OC(=O)c1ccccc1N1C(=O)C2C3CCC(C3)C2C1=O)C(=O)c1ccccc1 (stereo not drawn),20.1%,
CCOC(=O)CSc1nnc(CNC(=O)c2cccs2)n1-c1ccccc1,-0.494%,
O=C(COC(=O)c1ccc(F)cc1)Nc1nc2ccc([N+](=O)[O-])cc2s1,8.53%,
CCc1ccc(NC(=O)Cn2nc(C)c([N+](=O)[O-])c2C)cc1,-3.12%,
NS(=O)(=O)c1ccc(NC(=O)COC(=O)CCc2c[nH]c3ccccc23)cc1,-1.24%,

SMILES,"activity, negative = inhibition",Potency
O=C(CN1CCN(S(=O)(=O)/C=C/c2ccccc2)CC1)Nc1ccc(N2CCOCC2)cc1,7.06%,
COc1ccc(C2=NN(c3ccccc3)C(c3cccs3)C2)cc1 (stereo not drawn),14.6%,
CCOc1cccc(C(=O)Nc2cnn(Cc3ccccc3)c2)c1,,3.98 µM (active)
O=C1N=C(N2CCCC2)S/C1=C\c1cccc(Br)c1,,25.1 µM (active)
OCCNCCOc1ccc(Cl)c(Cl)c1,-8.88%,
CC(C)c1csc(CN2CCC(CO)(Cc3ccccc3)CC2)n1,15%,
CCn1c(SCC(=O)Nc2ccc3c(c2)OCCO3)nc2c(c1=O)SC(C)C2 (stereo not drawn),0.288%,
Nn1c(Cc2cccc3ccccc23)nnc1SCC(=O)N1CC(=O)Nc2ccccc21,,17.8 µM (active)
O=C(CSc1nnc(-c2ccc(NS(=O)(=O)c3ccccc3)cc2)o1)NCC1CCCO1 (stereo not drawn),-1.79%,
Cc1ccc(S(=O)(=O)N2CCOCC2)cc1NC(=O)CSc1nnc(N)s1,4.41%,
CN(CCc1ccccn1)C(=O)CCC1CCCN(Cc2ccccc2OC(F)F)C1 (stereo not drawn),11.8%,
Cc1ccc(C(=O)O)cc1NC(=O)c1ccc(Cn2nc(C)c(Cl)c2C)o1,-5.73%,
COc1cc(C(=O)Nc2cc(C(F)(F)F)ccc2-n2cncn2)cc(OC)c1OC,-11.5%,
CC1(C)CC(=O)C(C=NCc2cccnc2)=C(O)C1,-3.28%,
O=C1N(Cc2ccc3c(c2)OCO3)c2ccccc2C1(O)c1c[nH]c2ccccc12 (stereo not drawn),,3.16 µM (active)
Fc1ccc(CNc2nc3ccccc3n3nnnc23)cc1,-5.38%,
CCOc1ccc(NC(=O)NNC(=O)c2ccc(Cl)cc2Cl)cc1,3.26%,
O=C(COc1ccc(S(=O)(=O)NCCc2ccccc2)cc1)N1CCCC1,-1.53%,
COc1ccc(C2C(C(=O)Nc3ccccc3OC)=C(C)Nc3nnnn32)c(OC)c1 (stereo not drawn),-14.3%,
NC(=O)c1ccccc1N(Cc1ccccc1)S(=O)(=O)c1ccccc1,3.35%,
Cc1c(NC(=O)CCC2CCCCC2)cc(C(=O)N2CCOCC2)cc1[N+](=O)[O-],3.98%,
CC(=O)N1CCN(S(=O)(=O)c2c(F)cc(F)c(Cl)c2F)CC1,8.19%,
CCS(=O)(=O)c1ccc2oc(SCC(=O)N3c4ccccc4CC3C)nc2c1 (stereo not drawn),,28.2 µM (active)
O=C(NCc1ccccc1)C1=C[C@@H](C2CCCCC2)C[C@@H](OCc2ccc(CO)cc2)O1,,12.6 µM (active)
COc1cc(OC)nc(NC(=O)CCl)n1,3.91%,
